# In PubChem BioAssay (EPA / NIEHS):
# Calls of active or inactive are those of the source. Rule for the calls: active = hit-call score of the fitted dose curve at least 0.9, where 1 is the maximum; inactive = score below 0.9.
# What was measured:
# [1] = ATG_PXRE_CIS: Attagene CIS-FACTORIAL HepG2 Assay for human Pregnane X Receptor Element (PXRE) (AID 2282957); conditions: HepG2 Attagene CIS-FACTORIAL PXRE reporter, mRNA; actives raise or lower the signal
# Outline: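 Transfect HepG2 with MRTUs (cis promoter elements); dose chemical, incubate 24 h; isolate RNA, RT with oligo(dT), PCR, 6-FAM label, HpaI cut, CE. Gain/loss fit vs DMSO.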
# [2] = ATG_PPRE_CIS: Attagene CIS-FACTORIAL HepG2 Assay for human Peroxisome Proliferator-activated Response Element (PPRE) (AID 2282958); conditions: HepG2 PPRE cis-element reporter, Attagene transcription factor profiling; actives raise or lower the signal
# Outline: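 HepG2 cells transiently transfected with multiplexed cis-element reporter units measure endogenous transcription factor activity. After 24 h compound exposure, reporter mRNA is quantified by RT-PCR, 6-FAM labeling, HpaI digestion and capillary electrophoresis; bidirectional fits are made against DMSO baseline.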
# [3] = ATG_RORE_CIS: Attagene CIS-FACTORIAL HepG2 Assay for human RAR-related Orphan Receptor Element (RORE) (AID 2282959); conditions: HepG2 Attagene cis-factorial RORE reporter, mRNA; actives raise or lower the signal
# Outline: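 HepG2 cells transiently transfected with multiple cis-element reporter transcription units, exposed to chemical for 24 h. Reporter mRNA quantified by RT-PCR, 6-FAM primer-extension labeling, HpaI digestion and capillary electrophoresis; bidirectional fit versus DMSO baseline.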
# [4] = ATG_Sox_CIS: Attagene CIS-FACTORIAL HepG2 Assay for human SRY-box transcription factor (SOX) (AID 2282960); conditions: HepG2 Attagene cis-factorial SOX reporter, mRNA; actives raise or lower the signal
# Outline: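 HepG2 cells transiently transfected with cis-element-driven multiple reporter transcription units, dosed 24 h; reporter mRNA measured by RT-PCR, FAM labelling, HpaI digestion and capillary electrophoresis. Bidirectional fit versus DMSO baseline.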
# [5] = target: Transcription factor Sp1 (Homo sapiens) (UniProt P08047); assay: ATG_Sp1_CIS: Attagene CIS-FACTORIAL HepG2 Assay for human Specificity Protein 1 (Sp1) (AID 2282961); conditions: HepG2 Sp1 cis-reporter transcription, actives raise or lower the signal
# Outline: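 HepG2 cells transiently transfected with multiple reporter transcription units driven by cis-regulatory elements; Sp1-responsive reporter mRNA measured 24 h after dosing by RT-PCR and capillary electrophoresis fluorescence, fitted bidirectionally against DMSO baseline.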
# [6] = ATG_SREBP_CIS: Attagene CIS-FACTORIAL HepG2 Assay for human Sterol Regulatory Element Binding (SREBP) (AID 2282962); conditions: HepG2 Attagene cis-factorial SREBP reporter, mRNA; actives raise or lower the signal
# Outline: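 Twenty-four hours after chemical dosing of transfected HepG2 cultures, reporter RNA was converted to cDNA, amplified, end-labelled with 6-FAM and resolved by capillary electrophoresis. Responses were fitted relative to DMSO.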
# [7] = target: Signal transducer and activator of transcription 3 (Homo sapiens) (UniProt P40763); assay: ATG_STAT3_CIS: Attagene CIS-FACTORIAL HepG2 Assay for human Signal Transducer and Activator of Transcription 3 (STAT3) (AID 2282963); conditions: HepG2, Attagene cis-factorial STAT3 reporter transcription; actives raise or lower the signal
# Outline: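 Transcript-level reporter assay. HepG2 transient MRTU transfection, 24 h exposure, fluorescence detection after RT-PCR and CE; DMSO baseline.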
# [8] = ATG_TA_CIS: Attagene CIS-FACTORIAL HepG2 Assay for human TA Basal Promoter (AID 2282964); conditions: HepG2 Attagene CIS-factorial TA basal promoter reporter; actives raise or lower the signal
# Outline: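 HepG2 cells transiently transfected with multiplexed cis-promoter reporter units, dosed 24 h. Reporter mRNA measured by RT-PCR, 6-FAM labelling, HpaI digestion and capillary electrophoresis; bidirectional fit versus DMSO baseline, serving as background control.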
# [9] = ATG_TCF_b_cat_CIS: Attagene CIS-FACTORIAL HepG2 Assay for human T-Cell-Factor with beta-catenin (TCF/b-cat) (AID 2282965); conditions: HepG2 TCF/beta-catenin cis-reporter transcription, actives raise or lower the signal
# Outline: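 Using capillary electrophoresis as the read-out, labelled reporter cDNA fragments from transiently transfected HepG2 were sized and quantified. Exposure lasted 24 hours; activity in either direction was referenced to DMSO.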
# [10] = ATG_TAL_CIS: Attagene CIS-FACTORIAL HepG2 Assay for human TAL Basal Promoter (AID 2282966); conditions: HepG2 Attagene cis-factorial TAL promoter reporter; actives raise or lower the signal;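 note: background control endpoint measuring basal TAL promoter reporter mRNA not a specific factor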
# Outline: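 Fluorescence of labelled reporter cDNA fragments, resolved by capillary electrophoresis, gave the readout. Human HepG2 liver cells carried transiently transfected cis-element reporter units and were treated for 24 hours; activity was fitted bidirectionally against DMSO.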
# Chain of Transcription factor Sp1 (Homo sapiens) (P08047 whole entry, looked up): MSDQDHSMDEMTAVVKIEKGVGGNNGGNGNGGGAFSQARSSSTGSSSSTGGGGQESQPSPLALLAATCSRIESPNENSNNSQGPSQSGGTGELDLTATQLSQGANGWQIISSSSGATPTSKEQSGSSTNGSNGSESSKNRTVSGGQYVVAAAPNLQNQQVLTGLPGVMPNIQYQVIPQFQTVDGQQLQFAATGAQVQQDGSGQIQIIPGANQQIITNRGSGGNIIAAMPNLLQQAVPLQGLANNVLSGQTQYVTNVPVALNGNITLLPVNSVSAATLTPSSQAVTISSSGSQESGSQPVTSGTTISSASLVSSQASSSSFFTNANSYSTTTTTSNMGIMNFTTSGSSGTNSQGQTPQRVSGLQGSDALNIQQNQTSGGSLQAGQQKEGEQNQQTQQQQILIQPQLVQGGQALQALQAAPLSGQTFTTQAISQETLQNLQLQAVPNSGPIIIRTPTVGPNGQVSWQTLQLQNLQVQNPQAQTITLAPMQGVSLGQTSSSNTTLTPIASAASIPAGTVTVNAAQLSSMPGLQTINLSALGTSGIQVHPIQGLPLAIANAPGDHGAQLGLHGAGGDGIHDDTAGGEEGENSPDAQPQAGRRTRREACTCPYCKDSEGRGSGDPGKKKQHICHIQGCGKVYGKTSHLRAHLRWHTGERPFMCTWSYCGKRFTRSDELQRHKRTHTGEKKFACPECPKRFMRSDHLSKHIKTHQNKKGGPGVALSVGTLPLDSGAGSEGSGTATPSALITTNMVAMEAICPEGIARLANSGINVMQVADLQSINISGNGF
# Chain of Signal transducer and activator of transcription 3 (Homo sapiens) (P40763 whole entry, looked up): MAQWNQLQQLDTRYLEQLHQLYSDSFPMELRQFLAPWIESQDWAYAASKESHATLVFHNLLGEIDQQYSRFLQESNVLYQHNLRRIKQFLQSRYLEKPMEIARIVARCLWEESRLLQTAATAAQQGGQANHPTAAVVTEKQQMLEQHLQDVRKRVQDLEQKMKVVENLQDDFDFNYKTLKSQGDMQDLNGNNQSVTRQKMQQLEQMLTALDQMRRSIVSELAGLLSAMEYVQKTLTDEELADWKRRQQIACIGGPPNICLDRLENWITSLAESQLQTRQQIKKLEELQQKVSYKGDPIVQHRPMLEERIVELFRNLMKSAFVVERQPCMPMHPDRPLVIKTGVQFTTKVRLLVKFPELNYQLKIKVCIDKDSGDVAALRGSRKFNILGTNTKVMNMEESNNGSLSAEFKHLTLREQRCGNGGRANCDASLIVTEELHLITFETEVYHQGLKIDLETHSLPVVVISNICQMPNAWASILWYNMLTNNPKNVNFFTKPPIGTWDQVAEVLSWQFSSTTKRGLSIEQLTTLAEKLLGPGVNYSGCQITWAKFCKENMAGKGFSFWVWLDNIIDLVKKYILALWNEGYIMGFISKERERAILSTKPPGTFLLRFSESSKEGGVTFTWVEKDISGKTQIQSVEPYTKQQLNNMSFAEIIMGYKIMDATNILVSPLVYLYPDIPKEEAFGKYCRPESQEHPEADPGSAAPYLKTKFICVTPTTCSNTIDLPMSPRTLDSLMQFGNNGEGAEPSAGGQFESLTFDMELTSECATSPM
Compound,outcome [1],outcome [2],AC50 [3],AC50 [4],AC50 [5],AC50 [6],outcome [7],outcome [8],AC50 [9],outcome [10],outcome [3],outcome [4],outcome [5],outcome [6],outcome [9],AC50 [1],AC50 [2],AC50 [8],AC50 [10]
C=CC(=O)OCC(CO)(COCC(COC(=O)C=C)(COC(=O)C=C)COC(=O)C=C)COC(=O)C=C,inactive,inactive,2.71 µM (active),5.94 µM (active),3.37 µM (active),2.85 µM (active),inactive,inactive,426 nM (active),inactive,–,–,–,–,–,–,–,–,–
FCOC(C(F)(F)F)C(F)(F)F,inactive,inactive,–,–,–,–,inactive,inactive,–,inactive,inactive,inactive,inactive,inactive,inactive,–,–,–,–
CCOC(=O)CN[C@@H](C(=O)N1CC[C@H]1C(=O)NCc1ccc(/C(N)=N/O)cc1)C1CCCCC1,inactive,inactive,–,–,–,–,inactive,inactive,–,inactive,inactive,inactive,inactive,inactive,inactive,–,–,–,–
O=C(NCc1ncc(C(F)(F)F)cc1Cl)c1c(Cl)cccc1Cl,–,inactive,–,–,–,10.1 µM (active),inactive,inactive,–,inactive,inactive,inactive,inactive,–,inactive,0.799 µM (active),–,–,–
c1cc2cccc3c4cccc5cccc(c(c1)c23)c54,inactive,inactive,–,–,–,–,inactive,inactive,–,inactive,inactive,inactive,inactive,inactive,inactive,–,–,–,–
C=CC(=O)OCCC(F)(F)C(F)(F)C(F)(F)C(F)(F)C(F)(F)C(F)(F)F,inactive,inactive,–,–,–,–,inactive,inactive,–,inactive,inactive,inactive,inactive,inactive,inactive,–,–,–,–
Cc1ccc(N=Nc2c(O)ccc3ccccc23)c(C)c1,–,inactive,–,–,–,–,inactive,inactive,–,inactive,inactive,inactive,inactive,inactive,inactive,2.81 µM (active),–,–,–
C[N+](C)(CCCNS(=O)(=O)CCC(F)(F)C(F)(F)C(F)(F)C(F)(F)C(F)(F)C(F)(F)F)CC(=O)[O-],–,inactive,–,–,–,0.00355 µM (active),inactive,inactive,0.979 nM (active),inactive,inactive,inactive,inactive,–,–,0.00267 µM (active),–,–,–
FC(F)(F)C(F)(F)C(F)(F)Br,inactive,inactive,–,–,–,–,inactive,inactive,–,inactive,inactive,inactive,inactive,inactive,inactive,–,–,–,–
O=S(=O)(c1ccc(OCc2ccccc2)cc1)c1ccccc1O,–,–,–,–,30.6 µM (active),22.7 µM (active),inactive,inactive,54400 nM (active),inactive,inactive,inactive,–,–,–,7.94 µM (active),0.156 µM (active),–,–
COC(=O)C(F)(F)C(F)(F)C(F)(F)C(F)(F)C(F)(F)F,inactive,inactive,–,–,–,–,inactive,inactive,–,inactive,inactive,inactive,inactive,inactive,inactive,–,–,–,–
CC(C)[C@@H]1CC[C@@H](C)C[C@H]1O,inactive,inactive,–,–,–,–,inactive,inactive,–,inactive,inactive,inactive,inactive,inactive,inactive,–,–,–,–
O=C(OC(=O)C(F)(F)C(F)(F)F)C(F)(F)C(F)(F)F,inactive,inactive,–,–,–,–,inactive,inactive,–,inactive,inactive,inactive,inactive,inactive,inactive,–,–,–,–
CCC(C)c1nccnc1OC (stereo not given),inactive,inactive,–,–,–,–,inactive,inactive,–,inactive,inactive,inactive,inactive,inactive,inactive,–,–,–,–
CCCCCCOC(=O)c1ccc(O)cc1,–,–,51.2 µM (active),–,37.1 µM (active),33.4 µM (active),inactive,inactive,–,inactive,–,inactive,–,–,inactive,13 µM (active),22.9 µM (active),–,–
CCCCc1oc2ccccc2c1C(=O)c1cc(I)c(OCCN(CC)CC)c(I)c1,–,inactive,–,128 µM (active),130 µM (active),19.7 µM (active),inactive,–,–,–,inactive,–,–,–,inactive,1.44 µM (active),–,19.8 µM (active),26.1 µM (active)
Cc1ccc2ccc3ccc(C)cc3c2c1,–,inactive,–,–,–,–,inactive,inactive,–,inactive,inactive,inactive,inactive,inactive,inactive,8.1 µM (active),–,–,–
CCCCCc1ccc(O)cc1,–,inactive,–,–,–,–,inactive,inactive,–,inactive,inactive,inactive,inactive,inactive,inactive,33.4 µM (active),–,–,–
FC(F)=C(F)C(F)(F)C(F)(F)C(F)(F)C(F)F,inactive,inactive,–,–,–,–,inactive,inactive,–,inactive,inactive,inactive,inactive,inactive,inactive,–,–,–,–
c1ccc(CNc2ncnc3c2ncn3C2CCCCO2)cc1 (stereo not given),–,inactive,–,–,–,–,inactive,inactive,–,inactive,inactive,inactive,inactive,inactive,inactive,4.73 µM (active),–,–,–
